# Assay results reported in PubChem BioAssay (Tox21).
# Where “and” joins values, the source holds several entries; their conditions need not be identical. Equal entries are not always repeated. Records with an inconclusive call do not appear. More than one record can exist for a structure, and the calls need not agree. Calls of active or inactive are those of the source. Calls come from the whole dose curve; as a rule, active = well fitted inhibition curve with a large enough effect in the signal ratio in the repeat runs (not every such curve was filed as active); inconclusive = weak or mixed curves, or effect the other way; inactive = no such curve, though single readings can be large or run the other way; the % refers to the signal ratio.
# Target: Glucocorticoid receptor (Homo sapiens) (UniProt P04150)
# Assay: qHTS assay to identify small molecule antagonists of the glucocorticoid receptor (GR) signaling pathway (AID 720692)
# Settings: GR-bla HeLa, beta-lactamase FRET ratio, dexamethasone-stimulated, 18 h; series mostly up to 58.5 µM; activity change, negative = inhibition: at the top concentration
# From the text: U.S. Tox21 Program National Center for Advancing Translational Sciences [NCATS] NIH Chemical Genomics Center [NCGC] U.S. Environmental Protection Agency [EPA] National Institutes of Environmental Health Sciences [NIEHS] National Toxicology Program [NTP] U.S. Food and Drug Administration [FDA] Tox21 Assay Overview: The Glucocorticoid receptor (GR) is one of the members of the nuclear receptor family of ligand-dependent transcription factors. GR plays a critical role in carbohydrate, protein and lipid metabolisms and programmed cell death. CellSensor GR-bla HeLa cell line (Invitrogen) contains a beta-lactamase reporter gene under the control of the glucocorticoid response element stably integrated into HeLa cells, a cervical cancer cell line that expresses glucocorticoid receptor. The activation of the reporter gene under culture conditions can be detected by fluorescence intensity. This cell line has been used to screen the Tox21 10K compound library and to identify the compounds that inhibit the GR signaling.
# Tox21 Assay Protocol Summary: The GR-bla HeLa cells were dispensed at 1500 cells/5 ul/well in 1536-well black wall/clear bottom plates using a Multidrop Combi (ThermoFisher Scientific, Waltham, MA) dispenser. After the assay plates were incubated at a 37 C/5% CO2 incubator for 4 hours, 23 nL of compounds dissolved in DMSO, positive controls or DMSO only was transferred to the assay plate by a pintool station (Kalypsys, San Diego, CA), followed by addition of 1 uL of dexamethasone (5 nM, final concentration in the well). The plates were incubated at 37 C for 18 hours. After 1 uL of LiveBLAzerTM B/G FRET substrate was added using a Flying Reagent Dispenser (Aurora Discovery, San Diego, CA), the plates were incubated at room temperature for 2 hours, and fluorescence intensity was measured by an Envision plate reader (PerkinElmer, Shelton, CT).
# % is set by controls: 0 for no effect and ±100 for the full control effect; potency is the fitted concentration of half-maximal effect.
# Chain of Glucocorticoid receptor (Homo sapiens) (P04150 whole entry, looked up): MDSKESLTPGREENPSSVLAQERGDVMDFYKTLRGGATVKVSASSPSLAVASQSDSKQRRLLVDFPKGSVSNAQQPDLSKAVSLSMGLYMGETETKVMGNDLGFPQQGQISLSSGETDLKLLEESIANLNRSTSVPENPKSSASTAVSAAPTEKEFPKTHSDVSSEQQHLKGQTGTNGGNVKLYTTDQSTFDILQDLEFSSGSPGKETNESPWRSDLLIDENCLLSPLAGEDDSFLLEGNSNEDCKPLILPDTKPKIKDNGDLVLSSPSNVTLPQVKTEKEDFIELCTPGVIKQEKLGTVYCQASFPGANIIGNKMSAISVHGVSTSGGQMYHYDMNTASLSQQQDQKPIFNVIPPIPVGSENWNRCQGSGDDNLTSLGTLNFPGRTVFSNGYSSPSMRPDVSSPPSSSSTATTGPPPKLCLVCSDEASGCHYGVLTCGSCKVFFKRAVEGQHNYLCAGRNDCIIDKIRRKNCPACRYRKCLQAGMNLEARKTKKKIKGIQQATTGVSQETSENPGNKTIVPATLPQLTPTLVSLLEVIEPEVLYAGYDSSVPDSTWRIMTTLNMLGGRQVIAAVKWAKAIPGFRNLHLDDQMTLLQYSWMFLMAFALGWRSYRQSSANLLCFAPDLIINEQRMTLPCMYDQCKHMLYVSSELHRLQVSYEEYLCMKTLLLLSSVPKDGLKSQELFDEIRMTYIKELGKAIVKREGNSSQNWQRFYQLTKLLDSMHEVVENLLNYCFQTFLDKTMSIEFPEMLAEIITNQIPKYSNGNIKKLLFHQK
Structure (SMILES),"activity change, negative = inhibition",Potency
CCC(=O)OC,-3.38% [at 78.9 µM] (inactive),–
O=C(O)C[C@H](NC(=O)OCc1ccccc1)C(=O)O,17.8% (inactive),–
CCOC(=O)[C@H](CCc1ccccc1)N[C@@H](C)C(=O)N(CC(=O)O)C1Cc2ccccc2C1,-1.05% (inactive),–
OC(CCN1CCCC1)(c1ccccc1)C1CCCCC1 (stereo not given),28.1% [at 27 µM] (inactive),–
CCC(C)COC(C)=O (stereo not given),-5.51% (inactive),–
CO/N=C(/C(=O)N[C@@H]1C(=O)N2C(C(=O)O)=C(COC(N)=O)CS[C@H]12)c1ccco1,–,inactive
O=C(O)c1cccc(-c2noc(-c3ccccc3F)n2)c1,6.95% (inactive),–
c1csc(SSc2cccs2)c1,-3.03% (inactive),–
c1ccc(C[n+]2cccc3ccccc32)cc1,-25.1% (inactive),–
O=C1CCCCCCCCCCOCCCCO1,1.93% (inactive),–
NNC(=O)CP(=O)(c1ccccc1)c1ccccc1,-14.4% (inactive),–
C=CC(=O)[O-].C=CC(=O)[O-].[Zn+2],3.23% (inactive),–
CCN(CC)CCNC(=O)COc1ccc(OC)cc1,-5.1% (inactive),–
CCOc1cccc(-n2cc(C(=O)N3CCN(c4cc(C(=O)O)c5ccccc5c4)CC3)nc2-c2ccc(C)cc2)c1,–,14.8 µM (active)
CC/C=C1/OC(=O)c2ccccc21,-8.25% (inactive),–
CCC=CC#N,8.02% (inactive),–
CCC(OCCCOC)OC(C)=O (stereo not given),3.45% [at 78.9 µM] (inactive),–
CN(C(=O)CN(CCO)CC(=O)N(C)C(C)(C)Cc1ccccc1)C(C)(C)Cc1ccccc1,10.8% [at 27 µM] (inactive),–
CCCCN1CCCC1C(=O)Nc1c(C)cc(C)cc1C (stereo not given),-1.69% (inactive),–
Nc1cccc2c1CN(C1CCC(=O)NC1=O)C2=O (stereo not given),0.423% (inactive),–

Structure (SMILES),"activity change, negative = inhibition",Potency
O=C(OC(=O)c1ccccc1)c1ccccc1,-1.44% [at 78.9 µM] (inactive),–
CCC1(CO)COCOC1,26.4% (inactive),–
CCCCCCCCCI,-14.3% [at 78.9 µM] (inactive),–
CCC(C)(C)OC,-0.535% (inactive),–
Oc1ccc(Cl)c2cccnc12,0.523% (inactive),–
CCCC(=O)C(=O)O,-14.6% (inactive),–
C=Cc1ccc(S(=O)(=O)O)cc1,–,inactive and 19.5 µM (active)
Cc1cccc(O)c1N,-21.2% [at 78.9 µM] (inactive),–
Cc1c(C)c2c(c(C)c1OC(=O)CCC(=O)OCCO)CC[C@@](C)(CCC[C@H](C)CCC[C@H](C)CCCC(C)C)O2,–,19 µM (active)
O[C@@H]1CO[C@H]2[C@@H]1OC[C@@H]2O,2.21% (inactive),–
CCCCCCCCC(CCCCCC)C(=O)O (stereo not given),–,38.9 µM (active)
C1COC1,-11.2% (inactive),–
COc1ccccc1Oc1c(NS(=O)(=O)c2ccc(C(C)(C)C)cc2)nc(-c2ncccn2)nc1OCCO,-30.5% (inactive),–
NC1[C@H]2CN(c3nc4c(cc3F)c(=O)c(C(=O)O)cn4-c3ccc(F)cc3F)C[C@@H]12 (stereo not given in full),14.9% (inactive),–
CC1(C)[C@@H](OC(=O)CCC(=O)O)CC[C@]2(C)[C@H]3C(=O)C=C4[C@@H]5C[C@@](C)(C(=O)O)CC[C@]5(C)CC[C@@]4(C)[C@]3(C)CC[C@@H]12,-8.63% [at 27 µM] (inactive),–
O=C(O)CCCCCCCCCCCBr,-18.1% (inactive),–
CN1C[C@H](C(=O)N[C@]2(C)O[C@@]3(O)[C@@H]4CCCN4C(=O)[C@H](Cc4ccccc4)N3C2=O)C[C@@H]2c3cccc4[nH]cc(c34)C[C@H]21,1.37% (inactive),–
O=Cc1c2ccccc2c(Cl)c2ccccc12,12.7% (inactive),–
CN1C(C(=O)Nc2ccccn2)=C(O)c2sccc2S1(=O)=O,6.91% [at 27 µM] (inactive),–
COC(=O)C1=C(C)NC(C)=C(C(=O)O[C@@H]2CCCN(Cc3ccccc3)C2)[C@@H]1c1cccc([N+](=O)[O-])c1,–,10.7 µM (active)
